In PubChem BioAssay AID588518 (NMMLSC, 2011) one finds inhibition data, which are given here for 76 compounds.

About 20 (1%) of roughly 1,700 compounds were called active. Only a selection was taken, and actives are over-represented in it overall. A number with no mark means an inactive call. No stated cut-off is given here; in the data, active means inhibition above about 26%; inactive means the rest.

This experiment deals with Candida albicans multidrug efflux pump MDR1 (expressed in S. cerevisiae AD1-8u). Description: CaMdr1 pump blockers in yeast – flow cytometry, singleplex, Cherry Pick1 set, confirmation (AID 588518).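 Further: 0% = DMSO vehicle and 100% = reference inhibitor; higher means more Nile Red retained so more efflux inhibition.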 The conditions noted are these: S. cerevisiae AD/CaMDR1, Nile Red efflux, at 10 µM, stronger effect = higher value.
Consider `COc1ccc2[nH]c3c(C)c4cc[n+](C)cc4c(C)c3c2c1`, for which the inhibition is 0.07%.

On to `O=C(CCCCCn1c(=O)[nH]c2ccccc2c1=O)NCCc1c[nH]c2ccccc12`, for which the inhibition was -0.03%.

For `CCCCCCCCCCCCCCCC(=O)OC/C=C(C)/C=C/C=C(C)/C=C/C1=C(C)CCCC1(C)C`, the inhibition was -0.1%.

Regarding `COc1ccc(-c2sc3ccccc3c2-c2ccc(OCCN3CCOCC3)cc2)cc1`, the inhibition was 0.1%.

For `COc1ccc2sc(-c3ccccc3OC)c(-c3ccc(OCCN4CCCC4)cc3)c2c1`, the inhibition is 5.13%.

`COc1ccc(C(=O)C2CCCN(Cc3cccn3-c3ccccn3)C2)c(C)c1` (stereo unspecified): the inhibition is -0.17%.

On to `CC(/C=C/c1ccccc1)=N\NC(=O)C1CC1(C)c1ccccc1` (stereo unspecified), for which the inhibition is -0.16%.

Regarding `O=C(OCc1ccc(-c2ccccc2)cc1)c1cccc(O)c1`, the inhibition is -0.19%.

For the compound `CCOC(=O)CNC(=O)CSc1nnnn1-c1cc(C)ccc1C`, the inhibition was -0.31%.

Regarding `Cc1ccc2[nH]c3c(=O)n(CC(=O)NCCc4ccc(Cl)cc4)ncc3c2c1`, the inhibition is -0.13%.

As for `CC[n+]1cc(C)ccc1/C=C/c1ccc(N(C)C)cc1`, the inhibition is 10.7%.

For `Cc1ccc2c(c1)NC(=O)[C@@]1(C)[C@@H](c3ccccc3)[C@H]3COc4ccc(Cl)cc4[C@@H]3N1C2=O`, the inhibition was -0.01%.

On to `O=C(CN1C(=O)C2C3CCC(C3)C2C1=O)Oc1ccc2ccccc2c1` (stereo unspecified), for which the inhibition is 0.12%.

As for `O=C(CNC(=O)c1ccc(-c2ccccc2)cc1)OCc1ccc(Cl)cc1`, the inhibition was 0.01%.

Turning to `COc1ccc(C(=O)NC(=S)Nc2ccc(N3CCCC3)cc2)cc1OC`, the inhibition was -0.18%.

Consider `COc1ccc(/C=C(\C#N)c2c[nH]c3ccccc23)cc1`, for which the inhibition was 0.1%.

For `C/C(N)=C(/C#N)C(=O)COC(=O)c1cc(-c2cccc(Br)c2)nc2ccccc12`, the inhibition was -0.13%.

Consider `CCOc1ccc(/C=C2\SC(=S)N(NC(=O)c3ccncc3)C2=O)cc1OC`, for which the inhibition was -0.14%.

For the compound `CCCc1nnc(SCC(=O)Nc2ccc(C(=O)OCC)cc2)o1`, the inhibition is 0.19%.

Turning to `Cc1c(CCOC(=O)CC23CC4CC(CC(C)(C4)C2)C3)sc[n+]1Cc1ccc([N+](=O)[O-])cc1`, the inhibition is -0.01%.

Consider `CSCCC(NS(=O)(=O)c1ccc(C)cc1)C(=O)N1CCCC1` (stereo unspecified), for which the inhibition is -0.25%.

In the case of `CC12CCC(C(=O)N(c3cccc(Cl)c3)C1=O)C2(C)C` (stereo unspecified), the inhibition was -0.13%.

For `CCCCCC(=O)Nc1ccc(C(=O)N/N=C/c2ccc([N+](=O)[O-])cc2)cc1`, the inhibition was -0.14%.

Take `O=C(CSc1nnc(-c2cccnc2)n1Cc1ccco1)c1ccc(Cl)c(Cl)c1`: the inhibition was 0.13%.

For the compound `CCCCOc1ccc(C(=O)NCC(=O)OCC(=O)c2c(N)n(C)c(=O)n(C)c2=O)cc1`, the inhibition is -0.28%.

For the compound `Cc1nc2c(C(=O)NCc3ccc4c(c3)OCO4)c[nH]n2c(=O)c1Cc1ccccc1F`, the inhibition was -0.28%.

As for `O=S(=O)(c1ccccc1)N1CCc2ccccc21`, the inhibition was 0.11%.

Consider `Cc1ccc(Cn2c(C)nc3c(c2=O)c2nc4ccccc4nc2n3Cc2ccco2)cc1`, for which the inhibition was 0.02%.

Turning to `COc1ccccc1CSc1ncc(-c2ccc([N+](=O)[O-])cc2)[nH]1`, the inhibition was -0.17%.

As to `Cc1ccc(/C=C(\C#N)C(=O)Nc2cccc3ncccc23)o1`, the inhibition was -0.29%.

For the compound `CC(/C=N/NC(=O)c1cc(-c2ccc3ccccc3c2)n[nH]1)=C\c1ccco1`, the inhibition is -0.25%.

For the compound `CCn1c(/C=C/c2ccc([N+](=O)[O-])o2)nc2ccccc2c1=O`, the inhibition is 1.88%.

`CCOc1ccc2nc(Cl)c(C3CC(c4ccccc4)=NN3C(=O)c3cccs3)cc2c1` (stereo unspecified): the inhibition was 0%.

For `CCOC(=O)c1c(NC(=S)NC(=O)c2ccco2)sc2c1CCCC2`, the inhibition is -0.19%.

For the compound `CCOc1ccc(C2/C(=C(/O)c3ccc4c(c3)CC(C)O4)C(=O)C(=O)N2CCCn2ccnc2)cc1` (stereo unspecified), the inhibition was 0.05%.

In the case of `Cc1ccc(OCc2cc(C(=O)N(C)CCc3ccccc3)no2)cc1C`, the inhibition is -0.03%.

For the compound `CCNc1c(NS(=O)(=O)c2ccc(C3CCCCC3)cc2)c(=O)oc2ccccc12`, the inhibition is -0.16%.

As for `COc1ccc(S(=O)(=O)N2CCOC2CNC(=O)C(=O)NCc2ccc(F)cc2)cc1` (stereo unspecified), the inhibition was 0.32%.

In the case of `Cc1cccc(NC(=O)COc2ccccc2C)n1`, the inhibition was -0.06%.

Turning to `CCCCN1C(=O)/C(=C/C=C2/C=Cc3ccccc3N2CC)SC1=S`, the inhibition was -0.28%.

On to `CC(C)C(=O)N1CCC2(CC1)Oc1ccc(F)cc1C(=O)C21CC(c2ccccc2)=NO1` (stereo unspecified), for which the inhibition is 45.9% (active).

For the compound `CCCc1nc(N2CCN(C)CC2)c2sc(=S)n(-c3ccccc3)c2n1`, the inhibition was -0.01%.

With `CN1CCN(S(=O)(=O)c2ccc(NC(=S)NC(=O)C3CC3)cc2)CC1`, the inhibition was -0.06%.

Take `CC1CCc2c(sc(NC(=O)c3ccc(Cn4cc(Br)cn4)o3)c2C(N)=O)C1` (stereo unspecified): the inhibition was -0.1%.

For `CCNC(=O)c1c(O)c2cccc3c2n(c1=O)CC3`, the inhibition was -0.2%.

`Cc1csc(NC(=O)c2ccc(-c3ccc(Cl)cc3Cl)o2)n1`: the inhibition is 0.14%.

As for `CN=C(c1ccccc1)c1c(C)cccc1C`, the inhibition is -0.14%.

As for `O=C(Cc1ccccc1)NCC1OCCc2ccccc21` (stereo unspecified), the inhibition is -0.13%.

As for `COc1ccc(NC(=S)N2CCc3cc(OC)c(OC)cc3C2)cc1`, the inhibition is -0.21%.

Consider `COc1ccc(C(=O)NC2CC(C)(C)Cc3c2cnn3-c2ccccc2)c(OC)c1` (stereo unspecified), for which the inhibition was -0.03%.

On to `O=C(/C=C/c1c(Cl)cccc1Cl)NCc1ccccc1`, for which the inhibition is 0.02%.

Take `O=C1NC(=O)C2C1C(c1ccc([N+](=O)[O-])cc1)=NN2Cc1ccccc1` (stereo unspecified): the inhibition is 0.35%.

Regarding `Cc1nn(C)cc1N1C(=O)c2cccc3c(N)ccc(c23)C1=O`, the inhibition was 0.11%.

In the case of `O=C(Cn1c(COc2ccccc2)nc2ccccc21)Nc1cc(Cl)c(Cl)cc1Cl`, the inhibition was 0.02%.

Take `O=C(NCc1ccccc1)C(=O)NCC1OCCN1S(=O)(=O)c1ccc(Br)cc1` (stereo unspecified): the inhibition was -0.13%.

As to `Cc1cc(C)cc(NC(=O)C(OC(=O)c2ccc(O)cc2)c2ccccc2)c1` (stereo unspecified), the inhibition is -0.15%.

Take `O=C(Cc1ccc(Br)cc1)N1CCN(c2ccccn2)CC1`: the inhibition was -0.14%.

Regarding `CSCCC(NC(=O)COc1ccccc1)C(=O)OCCOc1ccc(Br)cc1` (stereo unspecified), the inhibition was -0.39%.

For `COc1cccc(-c2sc3ccc(OC)cc3c2-c2ccc(OCCN3CCCCC3)cc2)c1`, the inhibition is 20.7%.

For `COc1ccccc1/C=C/C=N/n1c(-c2ccc(Cl)cc2Cl)n[nH]c1=S`, the inhibition is 0.32%.

Turning to `COc1ccc(C(=O)NC2CCCc3c2cnn3-c2cccc(C)c2C)c(OC)n1` (stereo unspecified), the inhibition was -0.16%.

`Cc1ccc(N=C2NC(=O)/C(=C/C=C/c3ccco3)S2)cc1C`: the inhibition is 0.12%.

Regarding `C[n+]1ccc(/C=C/c2c[nH]c3ccccc23)cc1`, the inhibition was 5.81%.

On to `COc1ccccc1NC(=O)C1CCCN1S(=O)(=O)c1ccc(Cl)cc1` (stereo unspecified), for which the inhibition was -0.11%.

Take `Cc1cc(C(=O)Nc2ccc(C)c(S(=O)(=O)N3CCOCC3)c2)c2ccccc2n1`: the inhibition was -0.31%.

`CCOc1ccccc1/C=c1\sc2nc(-c3ccco3)nn2c1=O`: the inhibition was 0.22%.

With `CN(C)S(=O)(=O)c1cc(C(=O)Nc2ccn(C)n2)c(Cl)cc1Cl`, the inhibition was -0.29%.

`NNC(=O)COc1ccc(C2SCCS2)cc1`: the inhibition is -0.31%.

Regarding `Cc1cc(/C=N/NC(=O)CC2(C)OCCO2)c(C)n1-c1ccc(Cl)c(Cl)c1`, the inhibition was 0.16%.

For `Cc1nn(C)cc1C(=O)Nc1ccccc1Br`, the inhibition is -0.15%.

With `CCc1ccc(NC(=O)Cn2ncn3c(cc4ccccc43)c2=O)cc1`, the inhibition is -0.1%.

On to `O=C(Nc1ccc(NC(=O)c2cccs2)cc1)c1ccc2ccccc2c1`, for which the inhibition was 0.05%.

Consider `COc1cccc(NC(=O)CN(C)C(=O)/C=C/c2cc(OC)ccc2OC)c1`, for which the inhibition was -0.16%.

Regarding `Cc1ccc(Cn2nnc3c(=O)[nH]c(C4CCN(S(=O)(=O)/C=C/c5ccccc5)CC4)nc32)cc1`, the inhibition is -0.18%.

On to `Cc1oc2cc3oc(=O)ccc3cc2c1C`, for which the inhibition was -0.03%.

In the case of `C=CCC[C@@H](Cc1ccc(F)cc1)C(=O)OC[C@H](Cc1c[nH]c2ccccc12)NC(=O)[C@@H](CC=C)CC(=O)N(CCO)Cc1ccccc1`, the inhibition was 56.2% (active).

What is called inhibition is the change of the read-out against control, counted positive when it falls.
